The values that follow come from PubChem BioAssay (EPA / NIEHS).

Inconclusive results are not listed. Calls of active or inactive are those of the source. The calls were made as follows, unless noted: active = hit-call score of the fitted dose curve at least 0.9, where 1 is the maximum; inactive = score below 0.9.

Test [1] can be described thus: ATG_TAL_CIS: Attagene CIS-FACTORIAL HepG2 Assay for human TAL Basal Promoter (AID 2282966).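 Also: background control endpoint measuring basal TAL promoter reporter mRNA not a specific factor.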 The following applies: HepG2 Attagene cis-factorial TAL promoter reporter; actives raise or lower the signal. A digest of the protocol: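 HepG2, transient MRTU transfection, 24 h compound exposure; RNA → oligo(dT) RT → PCR → 6-FAM primer extension → HpaI digest → CE fluorescence. Bidirectional curve fit vs DMSO. Background-control readout.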

Test [2] can be described thus: ATG_TGFb_CIS: Attagene CIS-FACTORIAL HepG2 Assay for human Transforming Growth Factor (TGF) (AID 2282967). Particulars: HepG2 Attagene CIS TGFb reporter, mRNA transcription; actives raise or lower the signal. In short, it runs like this: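 HepG2 cells transiently transfected with cis-promoter-driven multiple reporter units measure endogenous TF activity; reporter mRNA quantified at 24 h by RT-PCR, FAM labeling, HpaI digestion and capillary electrophoresis. Bidirectional fit vs DMSO.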

Test [3] deals with X-box-binding protein 1 (Homo sapiens) (UniProt P17861). Nature of the test: ATG_Xbp1_CIS: Attagene CIS-FACTORIAL HepG2 Assay for human X-box Binding Protein 1 (XBP1) (AID 2282972). Particulars: HepG2 XBP1 cis-element reporter, Attagene multiplex; actives raise or lower the signal. In short, it runs like this: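 Reporter transcripts were quantified by RT-PCR with fluorescent primer extension and capillary electrophoresis after 24 h chemical exposure. Cells: transiently transfected HepG2 carrying cis-regulated reporter constructs; data fitted bidirectionally relative to DMSO.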
Sequence of X-box-binding protein 1 (Homo sapiens) (P17861 whole entry, looked up): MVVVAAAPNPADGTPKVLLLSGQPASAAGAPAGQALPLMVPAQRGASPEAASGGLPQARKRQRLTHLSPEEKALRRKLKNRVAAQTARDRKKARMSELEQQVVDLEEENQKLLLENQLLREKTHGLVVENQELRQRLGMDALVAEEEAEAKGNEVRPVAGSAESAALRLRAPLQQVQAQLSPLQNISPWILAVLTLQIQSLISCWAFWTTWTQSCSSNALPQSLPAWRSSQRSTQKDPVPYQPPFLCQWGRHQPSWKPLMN

Test [4] in a line: ATG_M_19_TRANS: Attagene TRANS-FACTORIAL HepG2 Assay for M19 Transcription Factor (Internal Marker) (AID 2282974; active = hit-call score of the fitted dose curve at least 0.9, where 1 is the maximum). The following applies: HepG2 Attagene TRANS-FACTORIAL M19 internal marker reporter. In short, it runs like this: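 Multiplexed TRANS format: HepG2 liver cells bearing transient GAL4-UAS reporter units, chemical treatment 24 h, reporter transcripts quantified by RT-PCR plus capillary electrophoresis. DMSO defines baseline.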

The target of test [5] is Oxysterols receptor LXR-alpha (Homo sapiens) (UniProt Q13133). The experiment in a line: ATG_LXRa_TRANS: Attagene TRANS-FACTORIAL HepG2 Assay for human Liver X Receptor alpha (LXRa) (AID 2282980; active = hit-call score of the fitted dose curve at least 0.9, where 1 is the maximum). The following applies: HepG2 Attagene TRANS reporter, LXRa transactivation. A digest of the protocol: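 Read-out: reporter transcript levels by RT-PCR plus capillary electrophoresis, fluorescence intensity. Transiently transfected HepG2, exogenous NR-GAL4 chimera, GAL4-UAS reporters; 24 h compound exposure. Activity = increase over DMSO negative control.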
Sequence of Oxysterols receptor LXR-alpha (Homo sapiens) (Q13133 whole entry, looked up, the tested form may be a part): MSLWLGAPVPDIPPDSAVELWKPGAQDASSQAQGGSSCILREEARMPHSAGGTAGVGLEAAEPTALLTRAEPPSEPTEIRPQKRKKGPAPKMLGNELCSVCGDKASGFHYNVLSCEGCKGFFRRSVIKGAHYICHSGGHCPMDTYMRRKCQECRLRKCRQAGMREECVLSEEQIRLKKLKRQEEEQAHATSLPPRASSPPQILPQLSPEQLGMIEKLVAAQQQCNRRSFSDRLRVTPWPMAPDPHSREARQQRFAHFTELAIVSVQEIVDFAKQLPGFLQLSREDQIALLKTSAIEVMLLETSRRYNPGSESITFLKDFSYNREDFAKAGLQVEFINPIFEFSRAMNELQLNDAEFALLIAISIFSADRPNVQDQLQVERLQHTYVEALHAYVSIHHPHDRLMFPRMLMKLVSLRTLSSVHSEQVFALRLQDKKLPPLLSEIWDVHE

The target of test [6] is Oxysterols receptor LXR-beta (Homo sapiens) (UniProt P55055). The experiment in a line: ATG_LXRb_TRANS: Attagene TRANS-FACTORIAL HepG2 Assay for human Liver X Receptor beta (LXRb) (AID 2282981; active = hit-call score of the fitted dose curve at least 0.9, where 1 is the maximum). The following applies: HepG2 Attagene TRANS GAL4-LXRb reporter, mRNA. In short, it runs like this:
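After 24 h chemical treatment of transfected HepG2 cells carrying exogenous NR-Gal4 chimeras, reporter mRNA was quantified by fluorescent RT-PCR and capillary electrophoresis; activity taken as increase over DMSO controls.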

Test [7] has as its target Hepatocyte nuclear factor 4-alpha (Homo sapiens) (UniProt P41235). The experiment in a line: ATG_HNF4a_TRANS: Attagene TRANS-FACTORIAL HepG2 Assay for human Hepatocyte Nuclear Factor 4 alpha (HNF4a) (AID 2282982; active = hit-call score of the fitted dose curve at least 0.9, where 1 is the maximum). Particulars: HepG2 HNF4a transactivation reporter, mRNA readout. A digest of the protocol:
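Activity of an exogenous HNF4a–Gal4 fusion scored as induced GAL4-UAS reporter transcripts after 24 h chemical exposure of transfected human HepG2 cells. Read-out via RT-PCR with 6-FAM labelling and capillary electrophoresis; rise over DMSO baseline.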

In test [8] the target is Nuclear receptor subfamily 4 group A member 2 (Homo sapiens) (UniProt P43354). Nature of the test: ATG_NURR1_TRANS: Attagene TRANS-FACTORIAL HepG2 Assay for human Nuclear Receptor Related Protein 1 (NURR1) (AID 2282985; active = hit-call score of the fitted dose curve at least 0.9, where 1 is the maximum). The following applies: HepG2 Attagene TRANS reporter, mRNA readout. A digest of the protocol: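 Reporter transcript induction, measured by RT-PCR with fluorescent labelling, HpaI digestion and capillary electrophoresis, after 24 hr dosing of human HepG2 cells transiently expressing an exogenous NR-Gal4 fusion with GAL4-UAS-driven reporters; DMSO as baseline.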
Sequence of Nuclear receptor subfamily 4 group A member 2 (Homo sapiens) (P43354 whole entry, looked up, the tested form may be a part): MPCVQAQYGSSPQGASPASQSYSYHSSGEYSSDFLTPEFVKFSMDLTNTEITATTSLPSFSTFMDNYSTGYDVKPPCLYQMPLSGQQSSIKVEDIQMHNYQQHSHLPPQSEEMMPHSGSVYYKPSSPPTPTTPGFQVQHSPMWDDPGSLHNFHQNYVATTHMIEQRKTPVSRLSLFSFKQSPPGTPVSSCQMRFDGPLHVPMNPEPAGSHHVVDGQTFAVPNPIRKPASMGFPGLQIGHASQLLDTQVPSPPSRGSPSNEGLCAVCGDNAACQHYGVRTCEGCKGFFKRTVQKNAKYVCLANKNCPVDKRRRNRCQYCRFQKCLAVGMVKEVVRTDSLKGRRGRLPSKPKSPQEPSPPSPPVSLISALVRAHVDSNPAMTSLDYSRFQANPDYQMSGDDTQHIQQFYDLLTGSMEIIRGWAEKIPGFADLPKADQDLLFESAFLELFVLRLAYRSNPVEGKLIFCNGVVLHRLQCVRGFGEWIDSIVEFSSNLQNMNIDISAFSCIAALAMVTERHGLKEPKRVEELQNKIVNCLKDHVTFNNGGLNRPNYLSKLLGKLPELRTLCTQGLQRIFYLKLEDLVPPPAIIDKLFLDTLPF

Test [9] addresses Transcriptional activator Myb (Homo sapiens) (UniProt P10242). The experiment in a line: ATG_Myb_CIS: Attagene CIS-FACTORIAL HepG2 Assay for human Myeloblastosis (Myb) Proto-Oncogene Transcription Factor (AID 2282986). Particulars: HepG2 Attagene CIS-FACTORIAL Myb reporter transcription; actives raise or lower the signal. A digest of the protocol:
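Using HepG2 liver cells bearing transiently transfected cis-promoter reporter constructs, the assay measures induction or loss of reporter mRNA after 24 hours of dosing. Detection used fluorescently labeled RT-PCR products separated by capillary electrophoresis.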

Test [10] concerns the target Nuclear respiratory factor 1 (Homo sapiens) (UniProt Q16656). The experiment in a line: ATG_NRF1_CIS: Attagene CIS-FACTORIAL HepG2 Assay for human Nuclear Respiratory Factor 1 (NRF1) Orphan Gene (AID 2282987). The following applies: HepG2 NRF1 cis-element reporter, Attagene multiplex; actives raise or lower the signal. In short, it runs like this:
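Reporter mRNA induction or loss in HepG2 cells after 24 h dosing; cis-regulated reporter constructs report endogenous transcription-factor activity. Quantified by RT-PCR/capillary electrophoresis fluorescence, DMSO-referenced.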

Test [11] in a line: ATG_GAL4_TRANS: Attagene TRANS-FACTORIAL HepG2 Assay for GAL4 (Internal Marker) (AID 2282976; active = hit-call score of the fitted dose curve at least 0.9, where 1 is the maximum). Particulars: HepG2 Attagene TRANS GAL4 internal marker reporter. A digest of the protocol:
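RT-PCR/capillary electrophoresis readout of reporter mRNA. HepG2, transient MRTU transfection (GAL4-UAS reporters), 24 h compound exposure. Background-control endpoint, positive direction vs DMSO baseline.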

The target in test [12] is Glucocorticoid receptor (Homo sapiens) (UniProt P04150). The experiment in a line: ATG_GR_TRANS: Attagene TRANS-FACTORIAL HepG2 Assay for human Glucocorticoid Receptor (GR) (AID 2282978; active = hit-call score of the fitted dose curve at least 0.9, where 1 is the maximum;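 also: activators score as hits since higher reporter transcript over DMSO is fitted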). Particulars: HepG2 Attagene TRANS GR reporter, mRNA transcription. In short, it runs like this:
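Transiently transfected HepG2 cells express chimeric NR-GAL4 proteins acting on GAL4-UAS reporter units. Compounds are applied for 24 h. mRNA induction over DMSO is measured by capillary electrophoresis.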

The nature of test [13]: ATG_M_32_TRANS: Attagene TRANS-FACTORIAL HepG2 Assay for M32 Transcription Factor (Internal Marker) (AID 2282984; active = hit-call score of the fitted dose curve at least 0.9, where 1 is the maximum;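 also: transcript level of a background control reporter unit measured by RT-PCR and capillary electrophoresis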). Particulars: HepG2 Attagene TRANS M32 internal marker reporter. A digest of the protocol:
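Internal background reporter in transfected HepG2: after 24 h chemical exposure, RNA reverse-transcribed, reporter cDNA amplified, fluorescently labelled and HpaI-cut, then sized by capillary electrophoresis. Gain of signal fitted against DMSO control.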

Test [14] in a line: ATG_VDRE_CIS: Attagene CIS-FACTORIAL HepG2 Assay for human Vitamin D Receptor Element (VDRE) (AID 2282968). The following applies: HepG2 VDRE cis-reporter transcription, actives raise or lower the signal. A digest of the protocol: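 Readout is VDRE-driven reporter mRNA reflecting endogenous factor activity in human HepG2 cells, sampled 24 h post-dose. Quantification used labelled RT-PCR products separated by capillary electrophoresis; bidirectional analysis relative to DMSO.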

Test [15] addresses Nuclear receptor subfamily 1 group I member 3 (Homo sapiens) (UniProt Q14994). Nature of the test: ATG_CAR_TRANS: Attagene TRANS-FACTORIAL HepG2 Assay for human Constitutive Androstane Receptor (CAR) (AID 2282969; active = hit-call score of the fitted dose curve at least 0.9, where 1 is the maximum;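 also: activators raise reporter mRNA above DMSO so AC50 marks induction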). The following applies: HepG2 Attagene TRANS-FACTORIAL CAR reporter. In short, it runs like this: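 Signal is reporter mRNA induction relative to DMSO, measured 24 h after dosing by RT-PCR with fluorescent primer extension and capillary electrophoresis. Human HepG2 liver cells carried transiently transfected chimeric NR-Gal4/GAL4-UAS reporter constructs.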

Test [16] deals with Estrogen receptor (Homo sapiens) (UniProt P03372). The experiment in a line: ATG_ERa_TRANS: Attagene TRANS-FACTORIAL HepG2 Assay for human Estrogen Receptor alpha (ERa) (AID 2282970; active = hit-call score of the fitted dose curve at least 0.9, where 1 is the maximum). Particulars: HepG2 Attagene TRANS ERa GAL4 reporter, mRNA. A digest of the protocol:
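Reporter mRNA induction after 24 hours, detected by fluorescent RT-PCR and capillary electrophoresis, gives the read-out. Cells are HepG2 transiently transfected with GAL4-UAS reporter transcription units responding to chimeric NR-Gal4. Activity is taken as gain of signal over DMSO baseline.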

Test [17] has as its target Estrogen-related receptor gamma (Homo sapiens) (UniProt P62508). Nature of the test: ATG_ERRg_TRANS: Attagene TRANS-FACTORIAL HepG2 Assay for human Estrogen-Related Receptor gamma (ERRg) (AID 2282977; active = hit-call score of the fitted dose curve at least 0.9, where 1 is the maximum;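 also: hits increase reporter signal over DMSO so potencies reflect activators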). Particulars: HepG2 Attagene TRANS reporter, ERRg transactivation. A digest of the protocol:
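Induction of reporter transcripts through a chimeric NR-Gal4 protein is quantified in transfected human HepG2 liver cells after 24 h chemical exposure, using RT-PCR with capillary electrophoresis detection and DMSO as baseline.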

Test [18] addresses Bile acid receptor (Homo sapiens) (UniProt Q96RI1). The experiment in a line: ATG_FXR_TRANS: Attagene TRANS-FACTORIAL HepG2 Assay for Farnesoid X Receptor (FXR) (AID 2282979; active = hit-call score of the fitted dose curve at least 0.9, where 1 is the maximum;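 also: hits raise reporter mRNA above DMSO so AC50 marks FXR activation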). Particulars: HepG2 Attagene TRANS FXR-GAL4 reporter transcription. A digest of the protocol:
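Read-out: fluorescent reporter transcripts quantified by capillary electrophoresis after RT-PCR of total RNA. Source cells were HepG2 transiently carrying chimeric NR-GAL4 plus GAL4-UAS reporter units, dosed 24 h. Activity fitted upward relative to DMSO baseline.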

Test [19] can be described thus: ATG_M_06_TRANS: Attagene TRANS-FACTORIAL HepG2 Assay for M06 Transcription Factor (Internal Marker) (AID 2282983; active = hit-call score of the fitted dose curve at least 0.9, where 1 is the maximum). The following applies: HepG2 Attagene TRANS M06 internal marker reporter. A digest of the protocol: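 Read-out: fluorescent reporter cDNA fragments resolved by capillary electrophoresis after RT-PCR and HpaI cut. Source cells were HepG2 carrying transfected multi-reporter GAL4 constructs, dosed 24 h. Increase over DMSO control analysed.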

Sequence of Nuclear respiratory factor 1 (Homo sapiens) (Q16656 whole entry, looked up): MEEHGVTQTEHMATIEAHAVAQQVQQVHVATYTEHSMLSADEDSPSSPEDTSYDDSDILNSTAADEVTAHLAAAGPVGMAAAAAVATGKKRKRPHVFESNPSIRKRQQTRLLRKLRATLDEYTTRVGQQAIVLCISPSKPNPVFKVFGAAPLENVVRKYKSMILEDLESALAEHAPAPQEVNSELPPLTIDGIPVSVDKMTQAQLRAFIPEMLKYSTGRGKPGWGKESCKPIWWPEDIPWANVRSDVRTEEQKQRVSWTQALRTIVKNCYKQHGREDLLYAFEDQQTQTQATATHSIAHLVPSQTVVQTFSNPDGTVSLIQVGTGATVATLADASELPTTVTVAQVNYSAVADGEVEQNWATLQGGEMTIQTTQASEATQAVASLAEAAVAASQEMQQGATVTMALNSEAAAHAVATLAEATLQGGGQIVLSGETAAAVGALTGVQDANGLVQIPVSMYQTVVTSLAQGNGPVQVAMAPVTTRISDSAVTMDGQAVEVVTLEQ
Sequence of Oxysterols receptor LXR-beta (Homo sapiens) (P55055 whole entry, looked up, the tested form may be a part): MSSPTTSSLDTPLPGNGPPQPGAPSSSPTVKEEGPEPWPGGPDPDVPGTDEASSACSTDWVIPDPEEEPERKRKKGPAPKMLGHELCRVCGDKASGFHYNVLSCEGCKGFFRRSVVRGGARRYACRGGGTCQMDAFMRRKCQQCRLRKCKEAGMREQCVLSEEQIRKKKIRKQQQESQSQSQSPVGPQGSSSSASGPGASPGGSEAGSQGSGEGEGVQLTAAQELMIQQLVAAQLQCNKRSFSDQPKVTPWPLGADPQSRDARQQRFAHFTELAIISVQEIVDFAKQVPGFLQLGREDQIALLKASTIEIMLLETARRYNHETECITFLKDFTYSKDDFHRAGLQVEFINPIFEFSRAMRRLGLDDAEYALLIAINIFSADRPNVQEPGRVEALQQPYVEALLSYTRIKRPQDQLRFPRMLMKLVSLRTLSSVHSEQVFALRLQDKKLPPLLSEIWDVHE
Sequence of Transcriptional activator Myb (Homo sapiens) (P10242 whole entry, looked up): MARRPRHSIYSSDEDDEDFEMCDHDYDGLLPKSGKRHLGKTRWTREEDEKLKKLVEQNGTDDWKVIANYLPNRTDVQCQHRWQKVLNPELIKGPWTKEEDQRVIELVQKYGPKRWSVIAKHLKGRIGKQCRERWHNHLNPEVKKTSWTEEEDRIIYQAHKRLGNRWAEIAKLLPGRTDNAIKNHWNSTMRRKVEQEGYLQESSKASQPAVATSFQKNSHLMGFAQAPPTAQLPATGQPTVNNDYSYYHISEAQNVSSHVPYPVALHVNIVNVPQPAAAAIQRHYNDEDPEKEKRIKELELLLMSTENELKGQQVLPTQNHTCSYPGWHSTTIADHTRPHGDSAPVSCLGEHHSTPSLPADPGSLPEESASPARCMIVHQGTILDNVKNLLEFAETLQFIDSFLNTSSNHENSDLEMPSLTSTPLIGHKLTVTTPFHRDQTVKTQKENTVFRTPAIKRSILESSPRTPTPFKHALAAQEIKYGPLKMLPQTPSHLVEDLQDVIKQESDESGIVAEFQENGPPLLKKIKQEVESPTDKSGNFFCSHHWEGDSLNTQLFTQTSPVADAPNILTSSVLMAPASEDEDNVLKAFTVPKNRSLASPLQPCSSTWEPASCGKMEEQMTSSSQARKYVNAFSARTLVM
Sequence of Hepatocyte nuclear factor 4-alpha (Homo sapiens) (P41235 whole entry, looked up, the tested form may be a part): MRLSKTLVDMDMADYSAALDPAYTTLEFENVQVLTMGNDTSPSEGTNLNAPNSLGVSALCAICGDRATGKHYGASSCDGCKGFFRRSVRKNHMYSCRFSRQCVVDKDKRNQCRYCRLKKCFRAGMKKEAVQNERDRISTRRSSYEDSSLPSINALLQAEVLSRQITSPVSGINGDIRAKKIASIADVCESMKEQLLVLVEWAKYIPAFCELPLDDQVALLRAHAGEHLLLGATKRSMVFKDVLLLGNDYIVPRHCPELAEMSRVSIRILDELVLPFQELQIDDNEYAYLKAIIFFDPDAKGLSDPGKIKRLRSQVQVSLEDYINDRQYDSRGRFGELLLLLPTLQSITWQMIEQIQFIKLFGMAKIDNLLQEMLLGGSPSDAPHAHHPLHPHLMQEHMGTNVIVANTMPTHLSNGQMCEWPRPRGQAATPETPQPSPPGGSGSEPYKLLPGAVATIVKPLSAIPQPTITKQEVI
Sequence of Glucocorticoid receptor (Homo sapiens) (P04150 whole entry, looked up, the tested form may be a part): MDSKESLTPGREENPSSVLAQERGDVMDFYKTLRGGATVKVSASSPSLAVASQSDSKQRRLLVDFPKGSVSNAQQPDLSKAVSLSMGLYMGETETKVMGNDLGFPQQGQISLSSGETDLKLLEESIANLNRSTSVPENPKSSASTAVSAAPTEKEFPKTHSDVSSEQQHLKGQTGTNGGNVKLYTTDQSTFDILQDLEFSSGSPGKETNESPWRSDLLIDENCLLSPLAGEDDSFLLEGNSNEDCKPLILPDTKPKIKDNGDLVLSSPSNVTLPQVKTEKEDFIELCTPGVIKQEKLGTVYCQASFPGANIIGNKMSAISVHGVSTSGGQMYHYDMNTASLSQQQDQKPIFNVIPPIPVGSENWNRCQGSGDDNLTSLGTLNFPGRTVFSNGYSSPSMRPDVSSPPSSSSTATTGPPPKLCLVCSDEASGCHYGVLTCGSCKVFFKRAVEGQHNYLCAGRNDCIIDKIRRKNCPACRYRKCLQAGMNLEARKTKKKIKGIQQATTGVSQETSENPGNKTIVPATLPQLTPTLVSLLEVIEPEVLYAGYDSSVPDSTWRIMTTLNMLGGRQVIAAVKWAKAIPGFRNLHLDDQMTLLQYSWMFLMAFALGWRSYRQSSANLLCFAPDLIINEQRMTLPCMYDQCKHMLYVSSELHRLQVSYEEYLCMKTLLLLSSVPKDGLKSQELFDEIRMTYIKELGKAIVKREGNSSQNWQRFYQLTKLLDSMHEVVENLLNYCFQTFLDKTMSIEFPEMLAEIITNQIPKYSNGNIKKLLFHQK
Sequence of Estrogen-related receptor gamma (Homo sapiens) (P62508 whole entry, looked up, the tested form may be a part): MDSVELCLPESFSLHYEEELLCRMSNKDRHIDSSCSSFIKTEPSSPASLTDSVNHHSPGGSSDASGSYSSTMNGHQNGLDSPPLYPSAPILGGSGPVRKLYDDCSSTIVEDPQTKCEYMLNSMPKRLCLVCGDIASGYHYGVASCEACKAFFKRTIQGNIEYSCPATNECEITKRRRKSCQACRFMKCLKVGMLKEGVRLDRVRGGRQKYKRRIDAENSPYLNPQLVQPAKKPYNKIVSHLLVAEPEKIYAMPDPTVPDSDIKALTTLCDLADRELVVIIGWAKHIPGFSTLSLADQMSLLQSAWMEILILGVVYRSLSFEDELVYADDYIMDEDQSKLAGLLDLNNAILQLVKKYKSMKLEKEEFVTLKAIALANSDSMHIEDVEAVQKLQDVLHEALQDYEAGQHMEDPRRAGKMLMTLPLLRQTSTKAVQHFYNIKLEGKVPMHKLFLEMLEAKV
Sequence of Nuclear receptor subfamily 1 group I member 3 (Homo sapiens) (Q14994 whole entry, looked up, the tested form may be a part): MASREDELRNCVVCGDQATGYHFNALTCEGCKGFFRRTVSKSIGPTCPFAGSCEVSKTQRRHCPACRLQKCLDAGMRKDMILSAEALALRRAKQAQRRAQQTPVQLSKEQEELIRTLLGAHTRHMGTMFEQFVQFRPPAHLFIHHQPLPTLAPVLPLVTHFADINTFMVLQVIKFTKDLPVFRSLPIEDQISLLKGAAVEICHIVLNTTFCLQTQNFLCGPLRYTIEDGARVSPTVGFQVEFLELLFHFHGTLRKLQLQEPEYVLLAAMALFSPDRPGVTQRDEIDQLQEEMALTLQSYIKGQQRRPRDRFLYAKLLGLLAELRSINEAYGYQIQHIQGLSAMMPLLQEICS

With `CC(CN1c2ccccc2Sc2ccccc21)N(C)C` (stereo unspecified), the AC50 in [1] is 50.2 µM (active); in test [3], 24.2 µM (active). Besides, the compound was called inactive in test [2], in [4], in test [5], in [6], in test [7] and in [8]. Also, the call in test [9] and in test [10] was inactive.
In the case of `O=C(O)c1cccc([N+](=O)[O-])c1`, the compound was called inactive in [1], in test [2], in test [3], in test [11], in [12] and in test [5]. In addition, the result in test [7], in test [13], in [9] and in test [10] was inactive.
As for `C=C(C)[C@@H]1CC[C@@H](C)C[C@@H]1O`, the outcome in [1], in test [2], in [3], in test [11], in [6] and in [13] was inactive. The compound was classed as inactive in [9] and in [10].
Regarding `CCCC[n+]1ccccc1`, the result in test [1], in test [2], in test [3], in test [4], in test [5] and in [6] was inactive. The outcome in test [7], in test [13], in test [8], in [9] and in [10] was inactive.
Take `Cc1ncc([N+](=O)[O-])n1C`: the outcome in test [1], in test [14], in test [15], in [16], in test [3] and in test [4] was inactive. The result in test [11], in [17], in [18], in [6], in [8] and in test [9] was inactive. For the same compound, the result in [10] was inactive.
`CCCC1CCC(=O)O1` (stereo unspecified): the result in test [1], in [2], in test [3], in [5], in [19] and in test [8] was inactive. The compound was called inactive in [9] and in [10].
`CCCCCCCCCCN`: the outcome in test [1], in test [2], in [3], in test [4], in [12] and in test [5] was inactive. Further, the compound was called inactive in test [6], in test [13], in test [8], in test [9] and in test [10].
For `NCCCN1CCOCC1`, the compound was classed as inactive in test [1], in [2], in [3], in test [6], in test [19] and in test [8]. The compound was classed as inactive in test [9] and in test [10].
As to `S=C(S)NCCNC(=S)S`, the result in test [1], in test [2], in test [3], in [11], in [12] and in test [19] was inactive. Moreover, the call in test [13], in test [9] and in test [10] was inactive.
`CC1(C)[C@@H]2CC[C@@]1(C)[C@H](O)C2`: the call in test [1], in [2], in [3], in test [4], in [11] and in [12] was inactive. Besides, the compound was called inactive in test [9] and in [10].
For the compound `C=CC(=O)OCCOCCOCC`, the compound was called inactive in test [1], in [2], in test [4], in test [17], in test [5] and in test [7]. The result in test [19], in test [13], in test [9] and in test [10] was inactive. The AC50 in [3] was 135 µM (active).
Turning to `COC(C(=O)O)c1ccccc1` (stereo unspecified), the result in test [1], in [2], in test [3], in test [7], in [19] and in test [9] was inactive. Also, the outcome in test [10] was inactive.
`C/C=C(\C)C(=O)OCc1ccccc1`: the outcome in test [1], in [2], in test [3], in [11], in test [12] and in test [5] was inactive. The outcome in test [6], in [19], in test [13], in test [8], in [9] and in test [10] was inactive.

By AC50 is commonly meant the midpoint of the concentration-response curve, whichever way the signal moves.
